TWEAK-Fn14 inh: inhibitors of TWEAK-Fn14 signaling, primary screen, luciferase reporter cells, uHTS. TWEAK-stimulated Fn14 reporter cells, luciferase luminescence, 8 h. inhibition, % at 10 µM. actives 2% (n = 360,000). AID 1159606, 2016; in the data active means inhibition above about 50%
CF NFkB block: inhibitors of PAF-induced NF-kB signaling, primary screen, cell-based, GFP fluorescence, uHTS | inhibition, % at 5 µM | actives 0.86% (n = 360,000) | KKLEB NF-kB-GFP reporter, GFP fluorescence overnight;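 active means at least 50% inhibition at 5 µM, scaled per plate between neutral and stimulator controls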;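 further: PAF is a Pseudomonas aeruginosa culture filtrate used as stimulus; plate controls were PAF-stimulated DMSO wells for no effect and unstimulated DMSO wells for full effect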
Peg3 promoter: Peg3 promoter-driven luciferase inhibitors, primary screen, cell-based, HeLa, luciferase luminescence. actives 1.7% (n = 360,000). HeLa PEG-Prom luciferase reporter, overnight. AID 588405, 2011. inhibition, % at 20 µM;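 active means inhibition of at least 50% at 20 µM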
TROY signal inh: inhibitors of TROY-driven NF-kB signaling, primary screen, Q293 LMP1-TROYcd cells, NF-kB luciferase, uHTS; Q293 LMP1-TROYcd NF-kB luciferase reporter, 4 h; inhibition, % at 10 µM; actives 0.98% (n = 360,000); AID 1347056, 2019;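 active means compounds whose plate-normalised and pattern-corrected inhibition of the luciferase reporter signal at the single screening dose is 50% or more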
HIF-2a inh: HIF-2a reporter inhibitors, primary screen, luminescence, 786-0 RCC cells | 786-0 RCC cells HIF-2a reporter, luciferase luminescence, overnight | AID 624352, 2012 | inhibition, % at 18.8 µM | actives 0.72% (n = 360,000);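 active means inhibition of the luminescence signal of 40% or more relative to plate controls, in a single-dose primary screen at 18.75 µM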
KKLEB cytotox: cytotoxicity in KKLEB CF airway cells, primary screen, cytotoxicity control for CF NF-kB inhibitor project, cell-based, uHTS, fluorescence assay plates; AID 602141, 2011; activity change (cytotoxicity), % at 5 µM; KKLEB CF airway cells viability, ATPlite luminescence, overnight; hits give low values; cells stimulated with P. aeruginosa culture filtrate; actives 0.36% (n = 360,000);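 active means corrected activity change at or below -50% at 5 µM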
Numbers without * were called inactive; . = no result shown. A selection: hits, their analogues and other compounds. The true share with any hit is near 3.9%.

SMILES	TWEAK-Fn14 inh	CF NFkB block	Peg3 promoter	TROY signal inh	HIF-2a inh	KKLEB cytotox
CCOCCCn1c(SCc2nc3ccccc3s2)nc2ccccc2c1=O	73*	13	-290	53*	-268	-2
O=C(CSC1CCCCC1)Nc1nccs1	-34	15	-50	-8	-55	-10
O=S(=O)(c1ccc2c(c1)OCCO2)N1CCC(c2nc3ccccc3s2)CC1	53*	0	4	43	-1	0
C[C@]12CCC(=O)C=C1CC[C@@H]1[C@@H]2[C@@H](O)C[C@@]2(C)[C@H]1CC[C@]2(O)C(=O)COC(=O)CCC(=O)O	-9	75*	-10	18	26	10
O=C(NC(c1ccccc1)c1ccsc1)C1CCN(CCOc2ccc(Cl)cc2Cl)CC1 (centres undefined)	-2	8	54*	32	-13	-31
O=C(CSc1ccc(-c2nc3ccccc3[nH]2)cn1)Nc1ccc(S(=O)(=O)N2CCCC2)cc1	52*	-17	-18	18	-100	-2
O=C(COC(=O)c1ccccc1[N+](=O)[O-])c1ccc2c(c1)OCO2	78*	-15	-66	78*	-15	19
CN(c1ccccc1)S(=O)(=O)c1ccc(C(=O)NCCc2ccc(F)cc2)cc1	40	9	-5	-3	8	4
CNc1nnc(-c2ccc(N(C)C)cc2)s1	62*	7	-130	16	-8	-14
Cc1ccc2nc(-c3ccc(NC(=O)COCC(=O)O)cc3)sc2c1	0	-15	-221	-28	-218	12
c1ccc(-c2nnc(-c3ccccn3)s2)nc1	81*	-13	-38	28	-34	3
COc1ccc(OC)c(CNC(=O)CCCc2cn(C)c3ccccc23)c1	-7	16	10	7	13	-10
CCn1cc(Cl)c(C(=O)N2N=C3/C(=C/c4cccs4)CCCC3C2c2cccs2)n1 (centres undefined)	13	-4	38	-13	12	12
COc1ccc(NS(=O)(=O)c2cc(NC(=O)c3nn(C)c(=O)c4ccccc34)ccc2OC)cc1	53*	-42	22	-9	10	-8
O=C1/C(=C\c2ccc([N+](=O)[O-])cc2)CCc2ccccc21	86*	3	-128	55*	-121	-50
CCOC(=O)c1c(-c2ccc(C)o2)csc1NC(=O)CN1CCCCC1	54*	14	27	9	22	-24
COc1cc(/C=C2\SC(=O)N(Cc3ccc(Cl)cc3)C2=O)cc([N+](=O)[O-])c1O	56*	24	27	55*	11	3
CC[C@]12c3[nH]c4ccc(Cl)cc4c3CCN1C(=O)[C@@H](CC(=O)NCCC1=CCCCC1)C[C@@H]2C(=O)N1CCN(C(=O)C2CC2)CC1	29	16	35	14	-9	-8
O=C1CC(c2ccc3c(c2)OCO3)Sc2nc3ccccc3n21 (centres undefined)	89*	9	-23	84*	-36	-27
COc1ccc(O[C@@H]2O[C@H](COC(C)=O)[C@@H](OC(C)=O)[C@H](OC(C)=O)[C@H]2NC(C)=O)cc1	0	2	79*	6	11	-1
COc1ccc(CCNC(=O)c2cc3c(=O)n4ccccc4nc3n(CCN3CCOCC3)c2=N)cc1	63*	-8	11	48	3	-9
CN(CC(O)COc1ccc(OCC(O)CN(C)C2CCCCC2)cc1)C1CCCCC1 (centres undefined)	-14	26	83*	3	19	-15
CCOc1cccc2sc(N(CCCN(C)C)C(=O)c3ccc(S(=O)(=O)N4CCCCCC4)cc3)nc12	-10	25	3	-28	6	-4
CCc1cccc(N=c2c([N+](=O)[O-])nn(-c3ccc4c(c3)OCCO4)n2O)c1	31	14	-114	55*	-50	-14
Cc1ccc(C)c(NC2=C(Cl)C(=O)OC2OC(=O)c2ccco2)c1 (centres undefined)	59*	29	15	-1	5	-38
SMILES	TWEAK-Fn14 inh	CF NFkB block	Peg3 promoter	TROY signal inh	HIF-2a inh	KKLEB cytotox
O=C1N/C(=C/c2ccc(N3CCOCC3)o2)C(=O)N1c1cccc(Cl)c1	45	67*	-31	17	35	-13
O=C1OC2(c3ccccc31)c1ccccc1-c1ccccc12	33	17	32	-11	4	-14
CN(c1ccccc1)S(=O)(=O)c1ccc(Cl)nc1	22	-12	-1	-24	6	6
CCn1ncc(/C=C/C(=O)c2ccccc2)c1C	53*	-2	-303	-10	-192	-2
CC(C)(C)NC(=O)CN(C(=O)C1CSC(=O)C1)c1ccc2c(c1)OCCO2 (centres undefined)	61*	10	3	54*	-27	3
CC1CCCCC1NC(=O)COC(=O)c1cc(=O)c2ccccc2o1 (centres undefined)	10	2	13	5	10	12
O=C(CCCl)Nc1nc2c(s1)CCc1ccccc1-2	3	-8	55*	-21	-34	-38
O=C(NC12CC3CC(CC(C3)C1)C2)c1ccc(-c2cccc(Cl)c2)o1	68*	-1	-298	73*	-159	-11
CCOC(=O)C1(C)CCCCCN1C(=O)/C=C/c1ccccc1 (centres undefined)	17	-4	-2	7	14	5
COc1cc(C(C)=O)ccc1OCC(=O)Nc1ccc(Cl)c(S(=O)(=O)N2CCOCC2)c1	28	1	14	36	11	1
Cc1ccc(COc2ccc(/C=N/NC(=O)c3ccc(CN4CCOCC4)cc3)cc2)cc1	2	-11	-141	-41	-51	-21
CC1CCN(Cc2c(C(=O)N/N=C/c3ccc(C(C)C)cc3)nnn2-c2nonc2N)CC1	-16	-8	65*	-12	-5	0
CC1(C)OC(C(O)(c2ccccc2)c2ccccc2)[C@@H](C(O)(c2ccccc2)c2ccccc2)O1 (some centres undefined)	11	32	64*	-1	-12	6
CC1(C)CNc2cc(N)ccc2S1	51*	14	49	51*	-144	-5
Cc1cc(C)c2nc(Nc3nc(-c4ccccc4)cc(=O)[nH]3)nc(C)c2c1	-38	-21	-43	-44	-92	-10
O=C(NCC(=O)N1CCN(S(=O)(=O)c2ccccc2C(F)(F)F)CC1)c1sc2ccccc2c1Cl	-40	48	11	18	5	-55*
CCOC(=O)c1cn[nH]c1NC(=S)Nc1ccc(Cl)cc1	60*	21	-368	61*	-267	-4
COc1cc(NC(=O)c2ccccc2Cl)ccc1NC(=O)c1cccs1	-8	-12	-274	-55	-269	4
Cc1cc(Br)ccc1NC(=O)CNC(=O)CN1C(=O)NC2(CCCCCC2)C1=O	-4	0	11	-9	10	0
COc1ccc(NC(=O)c2ccc(NC(=O)C3COc4ccccc4O3)cc2)c(OC)c1 (centres undefined)	-3	4	-18	-7	-17	1

Screening data: PubChem, Sanford-Burnham Center for Chemical Genomics
